# FLuc counter – firefly luciferase modulation, counter-screen for miR-21 project | P08659 | purified FLuc, Km substrates, luminescence inhibition | Potency, µM (top dose mostly 57.5 µM), without a hit: at the highest dose activity change, negative = inhibition, actives largely listed as inhibitors | 360,000 compounds, 6.9% hits;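 further: plate controls were vehicle for no effect and reference inhibitor for full effect; nearly all actives have a fitted effect of over 55% in size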
# Target sequence (P08659 whole entry, looked up): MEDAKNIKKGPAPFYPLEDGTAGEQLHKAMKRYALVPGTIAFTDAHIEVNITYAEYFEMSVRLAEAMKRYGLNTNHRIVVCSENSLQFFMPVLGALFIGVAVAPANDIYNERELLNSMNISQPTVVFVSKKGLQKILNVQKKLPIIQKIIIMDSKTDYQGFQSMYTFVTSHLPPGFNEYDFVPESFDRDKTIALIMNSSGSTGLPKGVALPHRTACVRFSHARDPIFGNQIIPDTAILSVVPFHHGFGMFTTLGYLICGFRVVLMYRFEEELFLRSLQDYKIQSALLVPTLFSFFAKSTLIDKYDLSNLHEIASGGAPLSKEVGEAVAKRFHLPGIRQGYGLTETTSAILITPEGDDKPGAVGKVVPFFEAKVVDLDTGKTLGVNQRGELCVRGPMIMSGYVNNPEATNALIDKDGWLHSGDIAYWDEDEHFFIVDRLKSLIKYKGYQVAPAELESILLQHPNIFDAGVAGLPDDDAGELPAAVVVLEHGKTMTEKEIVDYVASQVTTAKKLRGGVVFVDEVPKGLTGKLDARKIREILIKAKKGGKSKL
#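 Purified P. pyralis luciferase (10nM final) with 10uM D-luciferin and 10uM ATP (Km levels) in 50mM Tris acetate pH 7.5, 10mM Mg acetate, 0.01% Tween-20, 0.05% BSA; qHTS 6-point titration, ~60 µM downward; luminescence read.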
# ELG1 repair inh – blocks ELG1-dependent DNA repair in HEK293T cells | HEK293T ELG1-luciferase reporter, luminescence, 16 h; DNA damage induced by 5-fluorouridine | Potency, µM (highest dose often 46.1 µM), inactives show at the top dose activity change, negative = inhibition, actives largely listed as inhibitors | 330,000 compounds, 2.3% hits; further: on the % scale 0 is the no-effect control and ±100 the full control effect; nearly all actives have a fitted effect of over 55% in size
#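 Overnight (16 hr) co-exposure of 2,000 cells/well to 5-fluorouridine and compound at 37 °C preceded detection. Luciferase was quantified via ONE-Glo luminescence; loss of signal denotes inhibition.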
# SMN2 splice enh – increases expression of the SMN2 splice variant. HEK293 SMN2-luciferase splicing reporter, luminescence, 30-36 h. Potency, µM (series often up to 46.1 µM), for the others: top-dose activity change, positive = activation, actives largely listed as activators. 210,000 compounds, 2.8% hits. AID 1458; further: % of control where 0% means no effect; nearly all actives have a fitted effect of over 55% in size
#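 qHTS luciferase splicing reporter: luminescence rises when SMN2 exon 7 is included in transfected HEK293 cells. Compound exposure lasted 30-36 h at 37C, with 4.5 mM final sodium butyrate as control, followed by a ONE-Glo read.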
# ELG1 genotoxic – genotoxicity induction in ELG1-luciferase HEK293T cells; 330,000 compounds, 1.3% hits; HEK293T ELG1-luciferase reporter, luminescence, 16 h; Potency, µM (series often up to 46 µM), for the others: top-dose activity change, positive = activation, usual class: activators; AID 504466; further: % of control where 0% means no effect; nearly all actives have a fitted effect of over 60% in size
#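 HEK293T cells expressing luciferase-tagged ELG1 were treated with compound or DMSO for 16 hr at 37°C. Luciferase activity was then read after 30 min with ONE-Glo at room temperature; rising signal flags genetic stress.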
# Rab9 prom act – activators of Rab9 promoter; Huh7 Rab9 promoter-luciferase reporter, luminescence, 24 h; Potency, µM (highest dose often 9.22 µM), without a hit: top-dose activation, negative = inhibition, actives largely listed as activators; 320,000 compounds, 2.8% hits; AID 485297; further: % of control where 0% means no effect; nearly all actives have a fitted effect of over 60% in size
#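 Luminescence read-out: Huh7 cells stably expressing Rab9-luciferase, treated 24 h with compound at 37 °C, then lysed with luciferase reagent for 10 min at ambient before reading.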
# NPC1 promoter act – activators of NPC1 promoter. 320,000 compounds, 2.4% hits. AID 485313. Potency, µM (top dose mostly 9.22 µM), without a hit: at the top dose activation, hits mostly activators. Huh7 NPC1 promoter luciferase reporter, 24 h; further: % of control where 0% means no effect; nearly all actives have a fitted effect of over 60% in size
#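 Huh7 reporter cells (NPC1 promoter driving luciferase) are dosed with compound for 24 h at 37 °C, 5% CO2; luciferase detection reagent is then added and luminescence measured after 10 min at ambient temperature.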
# Active calls of the source: *; u = inconclusive; x = no result shown; [ ] = dose if it differs, or a comment. Shown are actives, neighbours in structure and some others; about 9.4% of the full set was active somewhere. The call rests on the fitted dose curve; in most records, active means well fitted curve in the direction sought with a large enough effect; inconclusive means small, poorly fitted or top-dose-only effect, or another doubt; inactive means no such curve, though single readings can be large; an effect the other way counts as inactive or inconclusive. Potency means the concentration at half of the fitted maximal effect.
SMILES,FLuc counter,ELG1 repair inh,SMN2 splice enh,ELG1 genotoxic,Rab9 prom act,NPC1 promoter act
CN1CCN(c2ccc(NC(=O)c3ccco3)cc2Cl)CC1,4.8µM*,u,x,8.2µM*,0.63µM*,0.4µM*
CC(=O)Nc1cccc(C(=O)OCC(=O)N2CCC(c3ccccc3)=N2)c1,15µM*,u,x,u,u,u
O=C(Nc1ccc(SC(F)F)cc1)c1ccc2c(=O)n3c(nc2c1)CCC3,2.4µM*,u,x,11%,u,18%
Brc1ccc(/C=C/C=N/Nc2nc3ccccc3s2)cc1,9.5µM*,u,-18%,2%,x,u
Cc1ccccc1/C=c1\s/c(=C\C(=O)C(C)(C)C)[nH]c1=O,17µM*,u,-15%,-11%,-1%,-1%
Cc1noc(C)c1C(=O)N1CCC2(CCCN(C(=O)Nc3cccc(F)c3)C2)CC1,x,x,-6%,x,x,x
Cc1ccccc1NC(=O)/C(C#N)=C/c1ccc(-c2ccc(Cl)c(C(=O)O)c2)o1,19µM*,u,x,12%,3.2µM*,2.8µM*
O=C(NCCc1ccccc1)c1ccc2c(c1)N(Cc1ccccc1)C(=O)c1ccccc1S2=O (stereo not drawn),-4%,x,3%,x,x,x
Cc1cc2n(n1)CCC(=O)N2Cc1ccc(C(=O)Nc2cccc(C(F)(F)F)c2)cc1,-16%,x,x,x,x,x
CCOc1ccc(NC(=O)c2ccc(NS(=O)(=O)c3cccs3)cc2)cc1,12µM*,9%,x,-1%,-2%,-6%
CC(C)Oc1ccc(C2CC(=O)N(c3cccc(C(=O)O)c3)C2=O)cc1 (stereo not drawn),17µM*,u,19%,u,3%,28%
COC(=O)[C@@]1(Cc2ccccc2)[C@H]2c3cc(C(=O)N4CCCC4)n(Cc4ccc(OC)c(OC)c4)c3C[C@H]2CN1C(=O)c1ccccc1,x,x,-25%,x,x,x
CC1Cc2cc(S(=O)(=O)NCc3ccc(N(C)C)cc3)ccc2N1C(=O)C1CCC1 (stereo not drawn),-12%,x,x,x,x,x
COc1cccc(NC(=O)n2ncc3c(C)cccc32)c1,0.17µM*,u,x,1.6µM*,0.32µM*,0.089µM*
Cc1ccc2oc3c(c(=O)c2c1)C(c1ccccc1F)N(c1ccccn1)C3=O (stereo not drawn),1%,x,-2%,x,x,x
CCCCN(Cc1cccs1)S(=O)(=O)c1cc(-c2cc(C)no2)ccc1C,-12%,x,x,x,x,x
CN(Cc1ccco1)C(=O)c1ccc2c(c1)N(Cc1ccccc1F)C(=O)c1ccccc1S2,-19%,x,x,x,x,x
Cc1ccccc1-n1c(C)nnc1SCc1nc2ccccc2s1,4.8µM*,u,2%,u,28%,15%
COc1cc(CNc2ccc(N3CCCCC3)cc2)ccc1OCC(=O)NC(C)(C)C,5.4µM*,9.2µM*,x,1%,0%,-12%
O=C(Cc1ccc(-n2c(=O)c3ccccc3n(Cc3ccccc3F)c2=O)cc1)NCC1CCCO1 (stereo not drawn),-1%,u,-15%,0%,0%,2%
O=C(NCCc1csc(-c2ccccc2)n1)c1c(F)cccc1F,u,u,-66%,-14%,-1%,2%
COc1ccc(C2(c3ccc(OC)cc3)NC(=O)N(CC(=O)N(C)c3ccccc3)C2=O)cc1,19µM*,u,x,u,2.2µM*,3.5µM*
CC(C)Oc1ccc(CNS(=O)(=O)c2csc(C(N)=O)c2)cc1,0%,u,x,9%,-7%,-5%
CN(CCc1ccccc1)C(=O)c1cccc(NC(=O)Cc2cccc([N+](=O)[O-])c2)c1,x,23µM*,x,-5%,x,x
Cc1cccc(CNc2ncnc3ccc(-c4cccc(Cl)c4)cc23)c1,1%,x,x,x,-2%,-2%
SMILES,FLuc counter,ELG1 repair inh,SMN2 splice enh,ELG1 genotoxic,Rab9 prom act,NPC1 promoter act
O=C(c1cc(-c2ccccc2)nc2ccccc12)N1CCN(c2ccccn2)CC1,12µM*,u,-5%,-13%,-7%[1.84 µM],0%
COc1ccc2oc(=O)cc(-c3cc4cccc(OC)c4o3)c2c1,-1%,4%,x,12%,-5%,-5%
Cn1c(=N)n(CC(=O)c2ccccc2)c2ccccc21,1.2µM*,u,x,0.37µM*,1.1µM*,3.2µM*
O=C(Nc1cccnc1)C1COc2ccccc2O1 (stereo not drawn),-3%,24%,-5%,1%,-3%,0%
Cc1ccn2cc(-c3ccc(Br)cc3)nc2c1,0.15µM*,u,x,u,0.56µM*,2.8µM*
CC(C)(C)c1ccc(C(=O)Nc2cccc3c(=O)[nH][nH]c(=O)c23)cc1,0.85µM*,u,-56%,u,u,21%
Cc1cccc(C)c1NC(=O)Cn1c(=O)n(Cc2ccco2)c(=O)c2ccc(C(=O)NC3CCCC3)cc21,2%,x,-3%,x,x,x
CCOc1ccc(N=c2scc(-c3ccc(OC)cc3)n2CCO)cc1,1%,10µM*,-97%,11%,-7%,3%
C=CCc1c(C)nc(C)nc1N/N=C/c1ccc(F)cc1,2%,-13%,-18%,0%,2%,-1%
COc1cccc(CCNC(=O)c2ccc(Cn3c(SCc4ccccc4)nc4cccnc43)cc2)c1,9.5µM*,x,-17%,x,x,x
CC(=O)N1CCN(Cc2nc3cc(NC(=O)c4ccc(Cl)cc4)ccc3n2C)CC1,u,21µM*,-45%,-3%,2%,-5%
COc1cc(OC)c(C(=O)OCC(=O)c2cc(C)n(CC3CCCO3)c2C)cc1OC (stereo not drawn),21µM*,-26%,7%,2%,3%,-1%
CCOC(=O)c1ccc(N[C@@H]2CCN3C(=O)c4ccccc4[C@@H]3C[C@H]2O)cc1,x,u,x,2%,x,x
Cc1cc(C)cc(N2CCCn3c2nc2c3c(=O)[nH]c(=O)n2C)c1,-2%,2%,x,-1%,-6%,-4%
O=C(O)c1ccc(-c2nc3ccccc3s2)o1,6µM*,u,x,12%,u,u
c1ccc(-c2nc(N3CCCCCC3)c3ccccc3n2)nc1,-16%,2.6µM*,x,-7%,-35%,-24%
CC(C)n1c(NCCc2ccccc2)nc2c1c(=O)n(C)c(=O)n2C,0%,18µM*,-78%,-8%,-16%,-9%
C(=N\Nc1nc2ccccc2[nH]1)/c1ccncc1,u,u,-9%,u,u,u
CC(C)(CCc1nc2ccccc2[nH]1)C(=O)O,x,x,-12%[9.22 µM],x,x,x
CCn1cc([N+](=O)[O-])c(C(=O)Nc2ccn(Cc3ccccc3)n2)n1,3%,-8%,4%,-1%,-5%,1%
O=C(C1CC(c2ccc(F)cc2)=NO1)N1CCCCC1 (stereo not drawn),15µM*,u,28µM*,u,u,3.2µM*
CCn1c(=O)cc(SCC(=O)NCCc2cccc(C)c2)c2ccccc21,-12%,x,9%,x,x,x
Cc1cc(N)n(-c2ccc(C)c(C)c2)n1,u,u,x,u,29%,22%

# Source: PubChem BioAssay
